Measured values published in ChEMBL document CHEMBL4888484, “Replenishing the malaria drug discovery pipeline: Screening and hit evaluation of the MMV Hit Generation Library 1 (HGL1) against asexual blood stage Plasmodium falciparum ,using a nano luciferase reporter read-out” (2022).
Hit rate of the full screen: of about 4,800 compounds, about 420 (8.8%) showed an effect of 50% or more. The sample as a whole holds a higher share of strong results than the screen did.

Tested on: Plasmodium falciparum
Test: Confirmatory screen in NF54 nanoGlo assay, in single point, at 2uM, 72h
Format: functional, Erythrocyte
Details: timepoint 72 hour

Compound	% Inhibition [%]
CCOC(=O)N1CCc2c(nc(-c3ccc(C)cc3)n(CC(=O)Nc3ccc(C(C)C)cc3)c2=O)C1	-16
CC(C)N1CCO[C@H](C(=O)Nc2c[nH]nc2-c2ccccc2)C1	-5
Cc1cccc(CN(Cc2cccc(C)n2)C[C@H]2CCCCO2)n1	90
O=C(Cc1c[nH]c2ccccc12)N[C@H]1CCS(=O)(=O)C1	-4
Cn1c(Cc2n[n+]3c(-c4ccccc4)cc(-c4ccccc4)nc3n2C)n[n+]2c(-c3ccccc3)cc(-c3ccccc3)nc12	99
CC[C@H]1Cn2c(C(=O)N3CCN(c4ccccn4)CC3)cc3c(Cl)ccc(c32)O1	-8
O=C(c1cccs1)N1CCN(C2CCCCCC2)CC1	1
COCCCn1c(NS(=O)(=O)c2ccc3ccccc3c2)c(S(=O)(=O)c2ccc(C)cc2)c2nc3ccccc3nc21	56
CC(C)(C)OC(=O)Nc1cccc(N)n1	1
Cc1ccc(C(=O)Nc2c(C(N)=O)sc3nc(C(F)F)cc(C4CC4)c23)cc1	-16
COc1ccc2c(c1)CN(c1nnc(C3CC3)o1)CC2	7
COc1ccc2c(c1)CCN2S(=O)(=O)c1ccc2c(c1)OCCO2	-4
COCCN1CCc2c(C)nc3c(-c4ccc(OC)c(OC)c4)cnn3c21	6
COc1ccc(CNC(=O)c2ccc(N3C(=O)[C@@H]4Cc5c([nH]c6ccccc56)C(c5cccc(OC)c5)N4C3=O)cc2)cc1 (stereo not given in full)	49
CN1CCN([C@H]2CCN(c3ccnc4ccc(Cl)cc34)C[C@H]2CCCO)CC1	26
O=C(c1coc(-c2ccccc2)n1)N1CCc2cc(Br)ccc21	-4
O=C1CC(c2cccc(NC(=O)CCc3ccccn3)c2)CC(=O)N1	3
O=C(CCn1c(=O)[nH]c2ccsc2c1=O)NCc1ccccc1	37
Cc1c(C(C)C)c(=O)n(-c2ccc(S(=O)(=O)N3CCN(c4nc5ccccc5nc4-c4ccccc4)CC3)cc2)n1C	-20
O=C1CN(C(=O)Cc2c(F)cccc2Cl)C2(CCCC2)CN1	-11
Cc1ccccc1C(=O)N(Cc1cccc(F)c1)c1ccc(CC(=O)NCCN2CCCCC2)cc1	44
COc1cccc(N2C(=O)C[C@]3(CC3(c3ccccc3)c3ccccc3)C2=O)c1	39
CN1CCN(C(=O)C[C@@H]2CCN3C[C@@H]2/C=C\COc2ccccc2CN(C(=O)CC(C)(C)C)CC3=O)CC1	5
CCOC(=O)Oc1c(OC)cc(C(=O)Nc2ccc3c(c2)sc(=O)n3C)cc1OC	6
COC(=O)c1[nH]c(C)cc1NC(=O)C1=CCCCCC1	-2

Compound	% Inhibition [%]
O=C(Cc1cccs1)Nc1ncc(Cc2ccccc2)s1	4
COc1ccccc1-n1cnc2cc(C(=O)N3CCCC3)ccc2c1=O	-4
O=C(O)Cc1ccc(OCc2nc(-c3ccsc3)no2)cc1	-2
Cc1cc(=O)n(CC(=O)Nc2ccc(Cl)c(C(F)(F)F)c2)c(-c2ccc(F)cc2)n1	-6
CCCC[C@H](CC)C(=O)Nc1cc(C)ccn1	0
CCn1cnc2c(N3CCC[C@H](c4ccncc4)C3)ncnc21	68
O=C(c1cnc(Nc2nc3ccccc3o2)nc1)N1CCN(c2ccccc2)CC1	0
C[C@]1(C(=O)O)Nc2ccccc2-c2nc(=O)c(-c3ccccc3)nn21	-2
O=C(Cn1nnc2ccccc21)N(Cc1ccccc1)C1(C(=O)Nc2ccc3c(c2)OCO3)CCCCC1	23
CCn1cc(-c2cc(C(F)(F)F)nc(N3CCCC3)n2)cn1	4
O=C(c1ccnn1C(F)F)N1N=CC[C@]1(O)C(F)(F)F	-5
CC1CCC(NC(=O)C(c2ccccc2)c2ccccc2)CC1 (stereo not given)	10
O=S1(=O)NCCCCN1Cc1ccccc1	-6
COC(=O)C1NS(=O)(=O)c2ccc(Cl)cc2C1(O)c1ccccc1F (stereo not given)	-5
CCN(CC)CCCNC(=O)[C@H]1CCCN(c2nc3ccccc3n(Cc3ccccc3)c2=O)C1	0
Cc1cc(C(=O)NC(C2CC2)C2CC2)c(C)o1	-2
Cc1noc(C)c1CN1C[C@@H]2Oc3cc(F)ccc3C(=O)N(C)[C@@H]2C1	92
COc1ncccc1CNC(=O)[C@@H]1CCN(c2cc(C)cc(C)c2)C1=O	3
CCc1ccc(CS(=O)(=O)NC(=O)c2cn3ccnc3s2)cc1	6
C[C@H]1CCC[C@@H](NCCc2ccccc2)CCC/C=C/c2cc(O)cc(O)c2C(=O)O1	77
Cn1c(-c2ccc(Cl)c(Cl)c2)c[n+](CC(=O)c2ccc(-c3ccccc3)cc2)c1N	6
COc1ccc(N2CCN(Cc3c(O)nc(O)c(C#N)c3C)CC2)cc1	-3
CCN(C(=O)Cn1cc(-c2ccccc2)c2ncn(CC)c(=O)c21)c1ccccc1	75
CC1(C)C[C@@H](NC(=O)COc2ccc(CO)cc2)CCO1	-1
c1ccc(Nc2nc(-c3ccccc3)cc(-c3ccccc3)n2)cc1	3

Compound	% Inhibition [%]
COc1cccc(S(=O)(=O)N2CCCN(Cc3ccncc3)[C@H](c3ccccc3)CC(=O)NCC2)c1	92
COc1ccc2ncc(=O)n(CCOc3ccccc3)c2c1	4
O=C(c1cc(-c2ccccc2)n[nH]1)N1CCC(N2CCc3sccc3C2)CC1	21
O=C(c1cc2ncccn2n1)N1CCc2ccccc2C1	-3
COCCCn1c(COc2ccc(OC)cc2)n[nH]c1=O	1
O=C(O)COc1ccccc1[C@H]1CC(O)=Nc2cccc3c2c1cn3Cc1cccc(F)c1	1
O=S(=O)(c1ccccc1C(F)(F)F)N1CC[C@]2(CCN(c3cccnc3)C2)C1	-2
O=C(NC1CCOCC1)c1ccc(-c2ccc(F)c(F)c2F)cn1	6
Oc1nc(N2CCOC3(CCCC3)C2)ncc1F	51
CCc1n[nH]c(C(=O)N2CC3CCCN3CC2CC)c1Br (stereo not given)	7
O=C(NCCc1c(Cl)cccc1Cl)[C@@H]1CCCc2[nH]cnc21	-2
CNC(=O)c1cc(N2CCN(c3ncc(C(F)(F)F)cc3Cl)CC2)ccc1NC(=O)c1ccccc1Cl	7
COc1nc(N)nc(C(Cl)(Cl)Cl)n1	0
Fc1ccccc1N1CCN(c2c3c(nc4nc(Cc5ccc(Cl)cc5)nn24)CCCC3)CC1	-11
CCOC(=O)c1nc(-c2cccnc2)cs1	-12
Cc1c(C(=O)c2ccc(Cl)c(Cl)c2)sc2nc3cc(F)c(F)cc3n12	-11
CCC[C@H](NC(=O)c1ccc(Cl)o1)c1nnn[nH]1	6
COc1ccc(CCNC(=O)CCCC(=O)Nc2cccnc2)cc1OC	3
O=C(Nn1cnc2ccccc2c1=O)c1cnccn1	2
COc1ccc(-c2cc3nc(C)cc(N4CCN(C/C=C/c5ccccc5)CC4)n3n2)cc1OC	42
CC(CNC(=O)NCC(O)C1CC1)c1ccc(F)c(F)c1 (stereo not given)	3
CCOc1cccc(-c2ccc3nc(-c4cccc(OC)c4)c(CCC(=O)NCCN4CCCC4)n3c2)c1	61
Cn1c(-c2ccc(-c3ccccc3)cc2)cn2cc(-c3cccc(Br)c3)nc12	0
CC1(C)CC[C@H](NC(=O)CCNc2ncccn2)c2ccccc21	-8
O=C(NC1CCN(Cc2ccco2)CC1)c1ccco1	-9

Compound	% Inhibition [%]
CCC(=O)N1CCN(c2cc(Nc3ccc(C)cc3)nc(C)n2)CC1	-1
Cn1ccc2cccc(NC(=O)N3CC(C)(CO)C3)c21	1
CCOc1cc(-c2cc(-c3ccccc3O)nc3ccc4ccccc4c23)cc(Br)c1O	91
CC(C)c1cc(=O)[nH]c(-n2nc(C3CC3)cc2NC(=O)Cc2ccc(Cl)cc2)n1	69
c1ccc2c[n+](Cc3ccc4ccccc4n3)ccc2c1	50
CNC(=O)c1cc(NS(=O)(=O)N2CCCCCC2)ccc1F	-8
O=C(c1c(F)cccc1F)N1C[C@@H]2CCCN2c2ccc(C(F)(F)F)cc21	-13
COc1ccc(-n2ncc(Oc3cccc(C)c3)c(Nc3cccc(C(=O)NCc4ccc(F)cc4)c3)c2=O)cc1	50
CNC(=O)[C@@H](NC(=O)CNC(=O)c1ccc(Cl)cc1)C(C)(C)C	-11
Cc1cc2nc(C)c3c(n2n1)N(Cc1ccccc1Cl)CC3	-2
N#CC1CCC(Nc2cnn(-c3ccncc3)c2)CC1 (stereo not given)	5
CN(C(=O)c1ccc(OCC(F)(F)F)nc1)C1(C#N)CCC1	2
Clc1cc(CN2CC[C@@]3(CCCOC3)C2)ccc1OCCN1CCOCC1	0
OC(CC(Nc1ccc(Cl)cc1)c1ccccc1)c1ccccc1 (stereo not given)	-8
Cc1nnc(-c2ccc3ccn(CC(=O)Nc4ccc(F)c(Cl)c4)c3c2)o1	78
C[C@H]1CNCCN1C(=O)c1coc2ccccc12	-4
CCOc1ccc(NC(=O)Cn2cnc3c(-c4cccc(OC)c4)cn(C)c3c2=O)cc1	-1
COc1cccc(NC(=O)c2ccc3c(c2)N(C)[C@@H]2CCCCCN2C3=O)c1	5
Cc1ccc(C(=O)N2CC(n3cnnc3C)C2)cc1F	-19
O=C(NCc1cccnc1Oc1ccccc1)c1cccnc1	5
O=S(=O)(Nc1nncs1)c1cccs1	-10
C=CCNC(=O)c1cc(Br)cc(Br)c1OC	6
Cc1ccc(N2CCN(S(=O)(=O)c3ccccc3)[C@@H](C)C2=O)cc1F	-5
CC(C)(C)[C@H]1CCc2c(sc(NC(=O)C3(F)C(F)(F)C(F)(F)C(F)(F)C(F)(F)C3(F)F)c2C#N)C1	50
O=S(=O)(c1ccccc1)N1CCN(S(=O)(=O)c2ccc(Cl)cc2)C1	2
